Drawing on PMC12136788, this text covers binding signal for 28 molecules.

To fix the notation:
B1: chr11:10770493:10770605:+|CDS|ENSG00000198730|unk|FALSE|unique (ssRNA)
RNA: GGGAGUUCUACAGUCCGACGAUCACAUGUGGCACCCAGUGAUACAGUUCUUAUGUUUAAUGUGGCCUUGGUCCUGCAAAGAUUAGCUACCUCUGUCCUGAAAGAUGAAAAAAGUAAUCUGAAGGAAGUACUUAAUGCUGUGAACAACAGAGGAUUGAGCAUCA
B2: chr1:51919672:51919773:-|3pUTR|ENSG00000169213|unk|FALSE|unique (ssRNA)
RNA: GGGAGUUCUACAGUCCGACGAUCUAUUCUUUGCCUGCCCCUGGGGUUCUCUGCAGAUGGUCCCAGUAAUAGAUACUCAGCACUAGACUAACAUAACAGGUCACUACACGGGUGCAGAAUCACUUUACAAAAGAAGACUCUGUUCAACAGAGGAUUGAGCAUCA
B3: ENSG00000107863:be:win_5751|CDS|ENSG00000107863|bound_else_gene|NA|bound_elsewhere_windowed (ssRNA)
RNA: GGGAGUUCUACAGUCCGACGAUCACCUGACCAAAUAAACGGAGAAAGCUUCCAGAACGUGAGCAAAAAUGCUAGUUCUGCAGCGAAUGCCCAACCUCAUAAACUGUCUGAAACCCCAGGCAGUAAAGCAGAGUUUCAUCCCUGCAACAGAGGAUUGAGCAUCA
B4: chr1:113685846:113685948:+|3pUTR|ENSG00000081026|unk|FALSE|unique (ssRNA)
RNA: GGGAGUUCUACAGUCCGACGAUCUAUAUACACUUGAGGUUCUGAUUAGAGAAAGAUCUGUAAAUUGCUCAUUAUUUUUUAUAUAGAUAUUUAAAAAAAACAGUUUAUGGCCUGCAUUUCUUUUACUGUCACAUUGGUUUAAUGCAACAGAGGAUUGAGCAUCA
B5: chr21:14485227:14485911:-|three_prime_utr|ENSG00000155307|control|control|control (ssRNA)
RNA: GGGAGUUCUACAGUCCGACGAUCCCCAACUAUAUAUCUACAGAUGCAUUCCAUUUUAACUCUUCUUGAGCUAAAACGUCAAAUAGGAGAGGAAGAUAAGAUAAAUAUUUGUAAAUAAAACCUAAAGUUUAAAUGUUUUAAUCUCAACAGAGGAUUGAGCAUCA
B6: chr2:158176520:158176661:-|CDS|ENSG00000153237|control|control|control (ssRNA)
RNA: GGGAGUUCUACAGUCCGACGAUCGCUGUUGUUGCUCAAUUUGAUCCUGUUAGAAUGAUGUCAGAUACAAUGGCAUCAAAAGCUAGAAUGGGCAUUGAAAUUGAAGAAGAAUUUAUUCUUCAAAAGCCACUCUUCACAUUGAAUCAACAGAGGAUUGAGCAUCA
B7: chr2:151248206:151248307:-|3pUTR|ENSG00000184898|msi1|FALSE|unique (ssRNA)
RNA: GGGAGUUCUACAGUCCGACGAUCUUUUUUUAAAGCAAAGAUUAAAUUCCCAUGUAAAACCUUCCUCCCUAUACAAAAAAGAAUAGCAGCAUUUUUAUCUUCAAUGACAAAGAAUUGAGUCCAAGAAAAUACUGUAUAAACCUUCAACAGAGGAUUGAGCAUCA
B8: chr14:55048714:55048815:+|3pUTR|ENSG00000180008|msi1|FALSE|bound_elsewhere (ssRNA)
RNA: GGGAGUUCUACAGUCCGACGAUCUUUCUAAUUUUGAACAGAUGACUCAGUCCUAAAUCUUUGCCUUUAUUUCCUAUAAAAUGUAGGUGAUACUUGUAACUCGACUUCCUGGAGUUAAUUCUUCAGCAAGAGGUGACCCUGGGACAACAGAGGAUUGAGCAUCA
B9: chr9:72354534:72354635:-|3pUTR|ENSG00000107372|msi1|FALSE|unique (ssRNA)
RNA: GGGAGUUCUACAGUCCGACGAUCGUCCUAGUUUUUACUUUUAUUCUUAAAGCAUUCAGUUUUGCUUUCAAUUUUAUGUACCUUAGUUCUGAGUUAGACCUGCAGAUGUGUACAGAUAGUUCAUAUUUAUGUAUUGCACAUAAUCAACAGAGGAUUGAGCAUCA
B10: chr10:95311796:95311897:-|3pUTR|ENSG00000095637|unk|FALSE|unique (ssRNA)
RNA: GGGAGUUCUACAGUCCGACGAUCCAGACAUAGAUUUUUCUGUUCAUUUAUUUUUCUUCAUUGCAGUGGAUUGAUUUGAUAAAUAGAUGUGUUGAAUUACUACAUUUGCUGUACAUAUUAUUUAAUAAACUUUAUUCAGAAUUGCAACAGAGGAUUGAGCAUCA
B11: chr9:72354534:72354635:-|3pUTR|ENSG00000107372|msi1|total|mutant (ssRNA)
RNA: B9 RNA with U28C, A29C, U83C, A84C, U94C, A95C, U116C, A117C
B12: ENSG00000070961:be:win_5651|3pUTR|ENSG00000070961|bound_else_gene|NA|bound_elsewhere_windowed (ssRNA)
RNA: GGGAGUUCUACAGUCCGACGAUCGUUUCUAGUCUUGGUUUUGCCAUUAAUGUGCUGCAUGAUCUUGGGAAAAUCAUUUACCCUAAAUAAGGGUGGUGGACUAUCUUGAAGAACCCUUUCAACUCUAAAAAUUGACCCUAUCAACAACAGAGGAUUGAGCAUCA
B13: chr17:18209558:18209659:+|3pUTR|ENSG00000091542|msi1|FALSE|unique (ssRNA)
RNA: GGGAGUUCUACAGUCCGACGAUCGGUAGCUUCUAUCCACUCAGAUCCUGGAAGGCAGCAAGGUUUUGUGGAUCUAGAUUCAUUAGGAAUGUCUUCUUGUCAGCCAGGCCAGGACCCGGGCUUGCCAAGAGCAGAGGCCCUCCCCAACAGAGGAUUGAGCAUCA
B14: chr2:1633339:1633490:-|3pUTR|ENSG00000130508|msi1|total|mutant (ssRNA)
RNA: GGGAGUUCUACAGUCCGACGAUCUUCAUAAGCCACAUUCCGAAACAGGUUUGCUUUCAGCUGUCACUUGCACACAUACUGCCCCGUUGUGAACCAAAUGUGAAAAAACCUCCUUCAUCCCAUUGUGUAUCUGAUACCUGCCGACAACAGAGGAUUGAGCAUCA
B15: chr19:14119889:14120036:-|3pUTR|ENSG00000105011|msi1|FALSE|unique (ssRNA)
RNA: GGGAGUUCUACAGUCCGACGAUCAGCAGACCCACUCCAGCUUUCUGGUGUCACAGGCGGGAAUGUUAGUUAGUAGGUAGACUUAGAUCCCAUUUCUGUCCUGCUCCCAGGAAGAUUCUUAGGUCCUCUUCAAUCCAGCAGCCCCAACAGAGGAUUGAGCAUCA
B16: ENSG00000165672:stop:overlap|stop_codon|ENSG00000165672|stop_codon|NA|stop_codon (ssRNA)
RNA: GGGAGUUCUACAGUCCGACGAUCCUCCUACGAUCAAGCCAAGUCCAGCUGCUUCCAAAGAGUACUUUCAGAAGGUAAAUCAGUAGAUCACCCAUGUGUAUCUGCACCUUCUCAACUGAGAGAAGAACCACAGUUGAAACCUGCCAACAGAGGAUUGAGCAUCA
B17: ENSG00000147536:stop:overlap|stop_codon|ENSG00000147536|stop_codon|NA|stop_codon (ssRNA)
RNA: GGGAGUUCUACAGUCCGACGAUCUCCGCUACGUCCUCAGCAGCUACUUGCGGUGUCGCCUCAUGAAGUUCCCAAACCAGAUCUAGAUUCUUACGUGUUUCUGAGAGUGAGAGAACGACAAGAAAACAUACUGGUAGAACCAGACAACAGAGGAUUGAGCAUCA
B18: ENSG00000198589:be:win_3651|CDS|ENSG00000198589|bound_else_gene|NA|bound_elsewhere_windowed (ssRNA)
RNA: GGGAGUUCUACAGUCCGACGAUCCCUCACUAGAGAAACCAAAUUAAUUAAUGAUUGUCAUGGUAGUGUCUCUGAGGCUUCUUCUGAGCAAAAGAUUGCGAAGUUGGAUGUUUCCAAUGUUGCUACAGAUACUGAGAGGCUGGACAACAGAGGAUUGAGCAUCA
B19: ENSG00000113300:stop:overlap|stop_codon|ENSG00000113300|stop_codon|NA|stop_codon (ssRNA)
RNA: GGGAGUUCUACAGUCCGACGAUCUGGAGCUCUUACUGCCUUUCCUGCCCCAAGUCAACGGCAUCCACCUUCCUGGCAGGAGGUAGUCAAGCACCUUCAGAGGACAGCCUUGAUUCACUUGUAAACUUGUGAAAAUCUGAACAUCAACAGAGGAUUGAGCAUCA
B20: chr1:17068045:17068226:-|3pUTR|ENSG00000117115|msi1|FALSE|unique (ssRNA)
RNA: GGGAGUUCUACAGUCCGACGAUCCUCCUUCCACUGCCUUGACUUUCUUCCUUUUUAUUCCUGGUGCCAUCUGUCCAGGCAGCUAGACAAGAACUUGUUCGCCAGCAGCCAGAUUCAGGCCUUCCCAGGGGCAUAAUAAGUGACCAACAGAGGAUUGAGCAUCA
B21: chr19:14119889:14120036:-|3pUTR|ENSG00000105011|msi1|total|mutant (ssRNA)
RNA: GGGAGUUCUACAGUCCGACGAUCAGCAGACCCACUCCAGCUUUCUGGUGUCACAGGCGGGAAUGUCCGUCCGCCGGCCGACUCCGAUCCCAUUUCUGUCCUGCUCCCAGGAAGAUUCUCCGGUCCUCUUCAAUCCAGCAGCCCCAACAGAGGAUUGAGCAUCA
B22: chr20:50583650:50583751:+|3pUTR|ENSG00000196396|msi1|FALSE|unique (ssRNA)
RNA: GGGAGUUCUACAGUCCGACGAUCUUCCUAAGCCUGUUGCUGAAGUCAUUGUCGCUCAGCAAUAGGGUGCAGUUUUCCAGGAAUAGGCAUUUGCCUAAUUCCUGGCAUGACACUCUAGUGACUUCCUGGUGAGGCCCAGCCUGUCAACAGAGGAUUGAGCAUCA
B23: chr8:17644361:17644462:-|3pUTR|ENSG00000129422|msi1|FALSE|bound_elsewhere (ssRNA)
RNA: GGGAGUUCUACAGUCCGACGAUCCAACAUUGUGAUGUCAGUAUUUACUAAUCUACAUUCAGUGGCUGUACAAAUAACAGCUGUAGUAAGAAGAGAUUCAGGAUGCUAGAGGUGAAUAUUUGGGUCAUUUACAUGUACACUACACAACAGAGGAUUGAGCAUCA
B24: chr15:44665791:44665971:-|CDS|ENSG00000229474|control|control|control (ssRNA)
RNA: GGGAGUUCUACAGUCCGACGAUCGAUCUGUUUGUUCUGGAAUACGUGUAUGUGGGAAGUUGAAUCAUCAGACACUAGCUACAUAGACUAUGUUUACAGGGAUCCAGAGAGUCUGAAGACAUUUCUUAUGCCUUUAUAUAUUGGCAACAGAGGAUUGAGCAUCA
B25: chr4:75800632:75800752:+|CDS|ENSG00000138768|unk|total|mutant (ssRNA)
RNA: GGGAGUUCUACAGUCCGACGAUCAAACAACUGAUUGAGAAGAGGAUUGGCAAAGAGAAUUUCACCGAGAAACCCGGAUUUAUCCGCAAACAUGAGUUGUAUUCCAGAGCAUCUCAGAAACCCCAGCCAAACUUUCCCAGUCCACAACAGAGGAUUGAGCAUCA
B26: chr3:45095346:45095568:-|CDS|ENSG00000163814|control|control|control (ssRNA)
RNA: GGGAGUUCUACAGUCCGACGAUCAAACAGAGCCGCAAGUUUGUCCCUGGCUGUUUCGUGUGUCUAGAAUCUCGGACCUGCAGUAGCAACCUCACCCUGACAUCUGGCUCCAAACACAAAAUCUCCUUCCUUUGUGAUGAUCUGCAACAGAGGAUUGAGCAUCA
B27: chr1:17407970:17408071:-|3pUTR|ENSG00000179051|msi1|total|mutant (ssRNA)
RNA: GGGAGUUCUACAGUCCGACGAUCGGGUACCGUUCUGCUGACCCAGCUCCCUUCCGUCACGUUUGCUUGGCUCUGGUACCAAACCGUUGGGAUUACCGAAGAGUCCCCUUCCUUGCGUGUCAGCACGGAUGCUGUGACUGCCACCAACAGAGGAUUGAGCAUCA
B28: chr9:19276226:19276327:+|CDS|ENSG00000137145|unk|total|mutant (ssRNA)
RNA: GGGAGUUCUACAGUCCGACGAUCCUUUGUCGCCGCUGGUCUCACUGACACAUCUACUCUUUUGGAUCAAGAAAUAAAUCGUUCCGAUACUAAGUCAACUGGACCUAAAGCUCCAAUUACAGACAUUGCCAUUAUUAUCAAAUCCAACAGAGGAUUGAGCAUCA

Numbering of substitutions follows the chain as printed. Whole data set: some 5,800 sequences, median “enrichment r” near 0.54, cut for the highest 2% near 16. Shown is part of a subset that was picked to be rich in the highest values.

Chain of MSI1 full-length (Q61474 whole entry): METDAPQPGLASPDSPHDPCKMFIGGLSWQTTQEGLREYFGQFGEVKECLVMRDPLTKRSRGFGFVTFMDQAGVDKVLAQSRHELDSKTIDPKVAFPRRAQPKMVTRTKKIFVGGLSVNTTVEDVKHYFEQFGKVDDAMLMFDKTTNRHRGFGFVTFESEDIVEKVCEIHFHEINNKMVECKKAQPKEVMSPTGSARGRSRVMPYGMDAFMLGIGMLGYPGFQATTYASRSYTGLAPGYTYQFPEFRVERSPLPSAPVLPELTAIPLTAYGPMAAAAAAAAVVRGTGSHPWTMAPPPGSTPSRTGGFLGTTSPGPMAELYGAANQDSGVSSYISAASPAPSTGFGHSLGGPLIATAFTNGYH

This experiment concerns the target MSI1 full-length (mouse, UniProt Q61474 1-362). As to the kind of experiment: nsRBNS (natural sequence RNA bind-n-seq); RBNS binding buffer (assumed for nsRBNS): 25 mM Tris pH 7.5, 150 mM KCl, 3 mM MgCl2, 0.01% Triton X-100, 500 ug/ml BSA, 20 U/ml SUPERase-In, 4 C; UNK is unkempt and MSI1 is Musashi-1; names of the RNAs are library labels; protein concentration not given here; high values mean tight binding.
With B1, the binding signal turned out to be 0.659 enrichment R.
On to B2, for which the binding signal came out at 0.896 enrichment R.
The same measure for B3: 0.256 enrichment R; for B4: 13.4 enrichment R; for B5: 1.2 enrichment R.
The same measure for B6: 0.406 enrichment R; for B7: 0.494 enrichment R; for B8: 0.258 enrichment R.
The same measure for B9: 42.6 enrichment R; for B10: 2.8 enrichment R.
B11 registered a binding signal of 1.52 enrichment R.
With B12 the figure was 0.357 enrichment R.
With B13 the figure was 1.93 enrichment R.
With B14 the figure was 0.388 enrichment R; with B15, 38.2 enrichment R; with B16, 0.684 enrichment R.
For B17, the binding signal stood at 26.3 enrichment R.
With B18 the figure was 0.605 enrichment R; with B19, 38.7 enrichment R; with B20, 0.526 enrichment R.
With B21 the figure was 0.641 enrichment R.
The same measure for B22: 0.237 enrichment R; for B23: 0.442 enrichment R; for B24: 0.282 enrichment R.
With B25, the binding signal was determined as 0.541 enrichment R.
With B26 the figure was 0.476 enrichment R; with B27, 0.479 enrichment R.
The same measure for B28: 0.315 enrichment R.
